# The supplement of paper PMC4188521
# Compound: CCc1cnn2c(NCc3ccc[n+]([O-])c3)cc(N3CCCC[C@H]3CCO)nc12 [dinaciclib]
# Assay: cell viability remaining relative to DMSO control; higher = less cytotoxic (more viable cells)
# Conditions: 100 nM; 24 h
# Outline: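 Solid tumour cell lines from commercial cell banks were exposed to 100 nM of the test compound for 24 hr, with final DMSO ≤0.2%. Viability was read as ATP luminescence with the CellTiter-Glo assay, following the manufacturer's instructions. Remaining viability is the ratio of light units in treated wells to DMSO-treated control wells, expressed as % of DMSO control. Values are means of 2–6 plates with triplicate wells per plate.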
row,Target,cell viability remaining [%]
1,HCT8,51.3
2,NUGC4,108
3,HS839T,97.6
4,RKO,49.6
5,T47D,87.6
6,HMCB,37.5
7,H1437,41.9
8,SJRH30,12
9,SJSA1,66.7
10,T84,76.2
11,KATOIII,87.5
12,HS746T,83
13,SKMEL3,42.9
14,MSTO211H,68.4
15,COV318,79.8
16,SKMEL24,81.7
17,SW1088,58

row,Target,cell viability remaining [%]
1,SKMEL5,76.8
2,SU8686,48.9
3,BT549,51.3
4,H1975,69.4
5,HCC1500,46.2
6,AZ521,56.1
7,KPL1,50.2
8,GRM,47
9,EN,51.9
10,LS1034,75
11,786O,44.3
12,A172,73.1
13,HCC44,85.8
14,COV644,23.3
15,H441,73.4
16,A101D,33.9
17,UACC62,57.1
